# From PubChem BioAssay AID485313 (National Center for Advancing Translational Sciences (NCATS), 2010)
# About 7,600 (2.4%) of roughly 320,000 compounds were called active. A call without a number means that no potency is given here. Another 3% or so got no clear call; they are omitted. The call rests on the fitted dose curve; in most records, active means well fitted activation curve with a large enough effect; inconclusive means small, poorly fitted or top-dose-only effect; inactive means no such curve, though single readings can be large or run the other way. The sample as a whole holds a higher share of actives than the screen did.
# Assay: qHTS Assay for NPC1 Promoter Activators; further: nearly all actives have a fitted effect of over 60% in size
# Conditions: Huh7 NPC1 promoter luciferase reporter, 24 h; series mostly up to 9.22 µM
# Excerpt: NIH Chemical Genomics Center [NCGC] NIH Molecular Libraries Probe Production centers Network [MLPCN] MLPCN Grant: MH089375-01A1 Assay Submitter (PI): Yiannis A. Ioannou NCGC Assay Overview: Niemann Pick Type C (NPC) is a rare neurodegenerative lipidosis that is characterized by lipid storage in the endosomal/lysosomal system. Treatment modalities for this devastating disease are currently non-existent due to the severe obstacles associated with accessing the central nervous system with proteins or genes. The majority of mutations causing NPC disease are missense mutations that are distributed throughout the length of the NPC1 protein, with the most prevalent being the I1061T allele. Although NPC1 mutant proteins may be functional, they are typically trapped in the ER due to misfolding. […] We have developed and optimized a cell based luciferase reporter assay in 1536 well format for the identification of up-regulators of the mutant NPC1 promoter.
# The NPC1 promoter is cloned in front of the luciferase reporter gene, therefore NPC promoter activation results in luciferase expression. Frozen stock of the NPC1 promoter transfected Huh7 cells were obtained from the laboratory of Dr. Yiannis Ioannou (The Mount Sinai School of Medicine, New York, NY). Cells were propagated and maintained at NCGC in medium containing RPMI-1640 supplemented with 10% FBS, 2mM L-glutamine, and 50ug/ml penicillin/streptomycin. Cells were harvested in and plated for assays in OP-MEM I reduced-serum medium supplemented with 10% FBS. The Amplite luciferase reporter gene assay kit was purchased from ABD Bioquest and prepared/stored according to manufacturers recommendations. qHTS Assay Setup: 1.#Dispensed 5ul of Huh7 cells stably expressing NPC1-luciferase at a density of 1500 cells per well 1536-well plates. 2.#Incubate cells at 37C, 5% CO2, and 95% humidity for 2 hours. 3.#Transferred 23nl per well of compound in DMSO solution. 4.#Incubated at 37C, 5% CO2, and 95% humidity for 24 hours. 5.#Dispensed 3ul per well of Amplite reagent(ABD Bioquest) per well. 6.#Incubate at ambient for 10 minutes. 7.#Read using the luminescence protocol on the ViewLux plate reader (Perkin Elmer).
# Potency means the concentration at half of the fitted maximal effect.
row,SMILES,Potency
1,COc1ccc(-c2noc(COc3ccc(Cl)c(C)c3)n2)cc1,inactive
2,COc1cc2ccccc2cc1C(=O)Nc1ccc(NC(=O)c2cccs2)cc1,inactive
3,CCC1(CC)NC(=O)N(CC(=O)OCC(=O)c2cc(C)c(C)cc2C)C1=O,inactive
4,COc1ccc(C(CC(=O)c2ccccc2)S(=O)(=O)c2ccccc2)cc1 (configuration not stated),3.55 µM (active)
5,Cc1nc2cc(NC(=O)Nc3cccc(F)c3)ccc2n1C,0.1 µM (active)
6,Cc1ccc(NC(=O)c2cc3ccccc3o2)cc1,3.16 µM (active)
7,CCN(C(=O)CSc1ncnc2c1cnn2-c1ccccc1)C1CCS(=O)(=O)C1 (configuration not stated),inactive
8,CC(=O)c1sc(NC(=O)C2=NN(c3ccccc3)C(=O)CC2)nc1C,inactive
9,Cc1ccccc1OCC(=O)Nc1ccc(N2CCN(C(=O)C(C)C)CC2)c(Cl)c1,inactive
10,O=C(Nc1ccc2c(c1)OCCO2)c1cnccn1,2.82 µM (active)
11,COc1cc(C(=O)N2C(=O)c3cccc(N)c3C2=O)cc(OC)c1OC,inactive
12,CCOc1cccc(/C=C/c2ccc3ccccc3n2)c1OC(C)=O,0.631 µM (active)
13,CCc1sc(C(=O)N2CCN(CC(=O)Nc3cccc(F)c3)CC2)cc1C,inactive
14,O=C(COC(=O)CCCN1C(=O)c2cccc3cccc(c23)C1=O)NC1CCS(=O)(=O)C1 (configuration not stated),inactive
15,NS(=O)(=O)c1ccc(N2C(=O)C3C4CC(C(Br)C4Br)C3C2=O)cc1 (configuration not stated),inactive
16,c1ccc(-c2cc(-c3ccccc3)[nH]n2)cc1,inactive
17,Cc1ccc(C)c(C(=O)COC(=O)Cn2[nH]c(=O)c3ccccc3c2=O)c1,inactive
18,COc1ccc2nc(NC(=O)NC3CCCCC3)sc2c1,3.16 µM (active)
19,CCn1ccnc1CN(C)C(=O)c1cc(COc2ccc(-n3cncn3)cc2)on1,inactive
20,OC(c1nc2ccccc2[nH]1)C(O)C(O)C(O)c1nc2ccccc2[nH]1 (configuration not stated),inactive
21,Nc1ccc(-c2sc(N)nc2-c2ccccc2)cc1,inactive
22,CCc1ccc(NC(=O)Cn2ncn3c(cc4ccccc43)c2=O)cc1,inactive
23,COC(=O)Cc1ccc(OC(=O)C2CCN(S(=O)(=O)c3ccc(OC)c(OC)c3)CC2)cc1,inactive

row,SMILES,Potency
1,CC(C)N(Cc1nnc(-c2ccccc2Br)o1)C(=O)c1cc(Cl)nc2ccccc12,inactive
2,O=C(CSc1ncnc2sccc12)N1CCN(C(=O)c2cccs2)CC1,inactive
3,Cc1ccc(S(=O)(=O)N(C)C)cc1NC(=O)C(C)OC(=O)c1ccc2ccccc2n1 (configuration not stated),inactive
4,Cc1ccc(C(=O)NNc2ncnc3ccccc23)cc1,3.16 µM (active)
5,Cc1ccc(C(=O)NNC2=Nc3cc([N+](=O)[O-])ccc3OC2)cc1,inactive
6,Cc1occc1-c1nnc(SCC(=O)NC2CCCCC2)o1,inactive
7,CC1CC2C3CCC4=CC(=O)C=C[C@]4(C)[C@@]3(F)[C@@H](O)C[C@]2(C)[C@@]1(O)C(=O)CO (some centres not stated),inactive
8,O=c1c2ccccc2ncn1/N=C/c1ccccc1,1 µM (active)
9,O=C(Nc1cccc(S(=O)(=O)Nc2ccc(Cl)cc2)c1)c1ccc2c(c1)OCCO2,inactive
10,CCCc1c(C(=O)O)cnn1-c1ccc(Cl)cc1,inactive
11,CC(C)Sc1ncnc2c1cnn2-c1ccccc1,3.55 µM (active)
12,c1ccc(CN=C2Nc3ccccc3CS2)nc1,2.51 µM (active)
13,CSCCC(NC(=O)c1ccco1)C(=O)NCCc1ccc(F)cc1 (configuration not stated),inactive
14,CC(=O)c1c(C)[nH]c(C(=O)COc2ccc3c(C)cc(=O)oc3c2)c1C,inactive
15,Cc1ccc(C(=O)NNC(=O)c2cc3cc4ccccc4nc3s2)cc1,inactive
16,CN(Cc1ccccc1)C(=O)CSc1nc2ccccc2[nH]1,inactive
17,Cc1cc(F)ccc1S(=O)(=O)Nc1ccc(C(=O)N(C)Cc2ccco2)cc1,inactive
18,COc1cc(F)c(C2=CC(=O)CC(C)(C)C2)cc1F,inactive
19,O=C(Nc1ccccc1N1CCOCC1)c1csc2c1CCCC2,inactive
20,COc1ccc(NS(=O)(=O)c2cc(NC(=O)COc3ccccc3F)ccc2OC)cc1,inactive
21,CC12CCC(C(=O)N3CCN(c4ncccn4)CC3)(c3nc4ccccc4nc31)C2(C)C (configuration not stated),inactive
22,Cc1ccc(NC(=O)COC(=O)CN2CCCCCC2=O)c(C)c1,inactive
23,Cc1nn(C)cc1/C=N/NC(=O)c1sc2ccccc2c1Cl,inactive

row,SMILES,Potency
1,CCOC(=O)CSc1nnc(NC(=O)c2cccc(S(=O)(=O)N3CCCC3)c2)s1,inactive
2,Cc1ccc(OCC(=O)Nc2ccc(-c3nc4ncccc4o3)cc2)cc1,inactive
3,Cc1ccc(C)c(NC(=S)NNC(=O)c2csc(C)c2)c1,inactive
4,COc1ccccc1Nc1nnc(SC(C)C(=O)NC2CC2)s1 (configuration not stated),inactive
5,COc1ccc2ccn(C)c2c1,inactive
6,Cc1ccc(S(=O)(=O)N2CCCCC2)cc1NC(=O)c1cccnc1,inactive
7,NS(=O)(=O)c1ccc2nc(NC(=O)C3=COCCO3)sc2c1,1.78 µM (active)
8,Cc1ccc(S(=O)(=O)N2CCCCC2)cc1NC(=O)[C@@H]1CCCN1C(=O)c1cccs1,inactive
9,CC(C)c1ccc(NC(=O)COC(=O)c2ccc(CN3CCCC3=O)cc2)cc1,inactive
10,CCN(CC)C(=O)N(CC)Cc1ccccc1,inactive
11,CN(CC(=O)Nc1ccc(Cl)cc1)C(=O)c1ccc(COc2ccccc2)cc1,inactive
12,Cc1ccc(NC(=O)NC(=O)c2ccccc2)cc1F,0.562 µM (active)
13,CCC(CC)c1nnc(NC(=O)/C=C/c2ccco2)s1,inactive
14,O=C(Nc1cccc(NC(=O)c2ccco2)c1)c1cnccn1,inactive
15,CN(C(=O)COC(=O)c1cc(=O)[nH]c2ccccc12)C1CCCCC1,inactive
16,C/C(=N\Nc1ncc(Cl)cc1Cl)c1cccs1,1.78 µM (active)
17,O=C(O)c1cc(S(=O)(=O)Nc2ccc3cn[nH]c3c2)ccc1Br,inactive
18,CCCCCCOC(=O)NCC(O)c1ccccc1 (configuration not stated),3.98 µM (active)
19,Cc1cc(NC(=O)c2ccc(F)cc2)ccc1NC(=O)c1ccco1,inactive
20,Brc1ccccc1C1Nc2cccc3cccc(c23)N1,inactive
21,CCCn1c(NC(=O)C23CC4CC(CC(O)(C4)C2)C3)nc2ccccc21,inactive
